Neddyl block = inhibitors of cullin neddylation, primary screen, biochemical, TR-FRET, uHTS, NAE and Ubc12; calls only at 25 µM; hit rate 0.58% among 360,000; NEDD8-conjugating enzyme Ubc12 (Homo sapiens) + NEDD8-activating enzyme E1 regulatory …; AID 651699, 2012; in the data active means inhibition above about 36%
Target sequence (P61081 whole entry, looked up): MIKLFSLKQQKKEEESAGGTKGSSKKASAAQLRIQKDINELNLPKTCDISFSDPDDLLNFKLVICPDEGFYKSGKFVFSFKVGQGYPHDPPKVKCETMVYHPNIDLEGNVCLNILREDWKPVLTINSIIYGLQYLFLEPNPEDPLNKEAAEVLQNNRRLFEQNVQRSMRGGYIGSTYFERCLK
Target sequence (Q13564 whole entry, looked up): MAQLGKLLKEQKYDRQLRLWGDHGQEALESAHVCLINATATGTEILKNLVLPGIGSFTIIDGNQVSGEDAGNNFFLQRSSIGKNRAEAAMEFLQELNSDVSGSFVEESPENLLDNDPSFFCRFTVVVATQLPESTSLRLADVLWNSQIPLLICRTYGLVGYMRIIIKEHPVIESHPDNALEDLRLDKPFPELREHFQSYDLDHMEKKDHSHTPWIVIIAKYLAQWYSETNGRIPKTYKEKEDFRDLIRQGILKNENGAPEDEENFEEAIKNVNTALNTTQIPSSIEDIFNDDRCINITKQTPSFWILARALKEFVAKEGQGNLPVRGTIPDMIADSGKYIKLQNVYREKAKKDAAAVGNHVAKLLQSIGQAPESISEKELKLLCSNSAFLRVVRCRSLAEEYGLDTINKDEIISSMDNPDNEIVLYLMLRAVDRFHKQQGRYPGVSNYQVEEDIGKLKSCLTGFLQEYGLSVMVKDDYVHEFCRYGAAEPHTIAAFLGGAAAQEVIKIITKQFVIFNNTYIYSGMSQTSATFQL
UHRF1 MBD2 ctr = UHRF1 methylated DNA binding inhibitors, primary screen, counter-screen for MBD2 inhibitor project, biochemical, TR-FRET, human UHRF1, single concentration; E3 ubiquitin-protein ligase UHRF1 (Homo sapiens), Q96T88; UHRF1 binding to methylated oligo; inhibition, % at 4.4 µM; hit rate 0.75% among 370,000; AID 687016, 2013; in the data active means inhibition above about 21%;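 further: UHRF1 SRA domain binding a hemimethylated CpG hairpin DNA probe; 0% = median of test compound wells and 100% = reference inhibitor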
KLK7 zymogen act = proKLK7 zymogen activators, primary screen, biochemical, fluorescence intensity; Kallikrein-7 (Homo sapiens), P49862; purified proKLK7, EDANS-DABCYL substrate fluorescence; 100% is mature enzyme control, 0% vehicle; activation, % at 7 µM; hit rate 0.9% among 370,000; AID 652039, 2013;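 active means activation above the mean of all tested compounds plus 3 SD, computed per campaign excluding outliers beyond control limits, cut at about 13% in these data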
MBD2 DNA inh = inhibitors of MBD2 binding to methylated DNA, primary screen, biochemical, TR-FRET, DNA-binding domain, human; MBD2 binding to methylated oligonucleotide; inhibition, % at 4.4 µM; hit rate 0.31% among 370,000; AID 686964, 2013; in the data active means inhibition above about 13%
Rin1 Abl inh = inhibitors of Rin1-Abl protein binding, primary screen, biochemical, TR-FRET. hit rate 0.4% among 360,000. inhibition, % at 7.35 µM. AID 588664, 2011; in the data active means inhibition above about 5%, passing the limit was not always enough
LEDGF integ inh = blockers of LEDGF/p75-dependent integrase strand transfer – biochemical, TR-FRET, high throughput, primary screen. hit rate 0.64% among 370,000. AID 743269, 2014. TR-FRET IN-LEDGF/p75 DNA integration, Eu/Cy5. inhibition, % at 3.7 µM;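 active means inhibition above the screen-wide mean plus 3 SD, cut at about 13% in these data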;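 further: signal is the Cy5 over europium emission ratio at 671 and 618 nm; 0% = plate median of compound wells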
Rin1 Abl conf = Rin1-Abl binding inhibitor retest, confirmation, biochemical, TR-FRET. hit rate 49% among 1,300. inhibition, % at 7.35 µM. purified proteins. shares compounds with Rin1 Abl inh; in the data active means inhibition above about 6.5%
GFP quench-1 = GFP fluorescence inhibitors and quenchers, artefact control for Rin1-Abl interaction inhibitor project, biochemical; shares compounds with Rin1 Abl inh; inhibitors/quenchers counterscreen; inhibition, % at 6.75 µM; hit rate 8.5% among 1,300; AID 602125, 2011; in the data active means inhibition above about 6.5%;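 further: ABL1-eGFP fusion protein alone without its partner RIN1-SBP; 0% = protein with vehicle and 100% = wells lacking protein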
GFP quench DR = GFP fluorescence inhibitors and quenchers, dose response, artefact control for Rin1-Abl interaction inhibitor project, biochemical | GFP fluorescence interference/quenching counterscreen | IC50, µM | 230 tested, under 10 active | AID 602182, 2012 | shares compounds with Rin1 Abl inh;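 further: ABL1-eGFP fusion protein alone without its RIN1 binding partner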
GFP quench-2 = GFP fluorescence inhibitors and quenchers, late-stage follow-up, artefact control for Rin1-Abl interaction inhibitor project, biochemical, dose response | 25 tested, under 10 active | shares compounds with Rin1 Abl inh | GFP fluorescence quenching counterscreen | IC50, µM
Neddyl conf = blockade of NEDD8 conjugation to cullin – biochemical, TR-FRET, single concentration, confirmation; calls only at 25 µM; shares compounds with Neddyl block; TR-FRET cullin neddylation biochemical assay; AID 652217, 2013; hit rate 13% among 1,800; in the data active means inhibition above about 40%;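 further: neddylation substrate is the cullin 1 ring ligase complex with SKP2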
An asterisk follows results filed as active; i = inactive; . = no result given; + = active, no number; ! = not confirmed by another sample. In the library only some 3.1% were active in any assay of this set; here they are far more common. Unless noted, how the calls were made is not given here.

SMILES	Neddyl block	UHRF1 MBD2 ctr	KLK7 zymogen act	MBD2 DNA inh	Rin1 Abl inh	LEDGF integ inh	Rin1 Abl conf	GFP quench-1	others
Cc1ccc(NC(=S)N(CCCN2CCOCC2)Cc2cccnc2)cc1C	i	-1	0	-5	12*	6	-2	-1
CN(C)c1ccc(-c2[nH][nH]c(=O)c2NC(=O)c2ccccn2)cc1	+	16	-13	15*	34*	11	11*	0	Neddyl conf=i
COc1ccc(-c2cc3ccc(OCC(C)=O)cc3oc2=O)cc1OC	i	-2	0	-8	1	-1	.	.
Cc1cc(=O)n(-c2ccc(C(=O)O)cc2)[nH]1	i	0	0	-4	8.3*	-2	0	-1
O=c1c(OC2OC(CO)C(O)C(O)C2O)c(-c2ccc(O)c(O)c2)oc2cc(O)cc(O)c12 (stereo not drawn)	i	-4	-1	-5	16*	70*	15*	4
COc1ccc2c(c1OC)c(=O)n1c3ccc(OC(C)C(=O)NCCCN4CCOCC4)cc3c3ccnc2c31 (stereo not drawn)	.	.	.	.	-9	.	.	.
CCOc1ccc2c(c1)OC(c1ccc(OC)cc1)(C(F)(F)F)NC2=O (stereo not drawn)	i	5	0	0	7.1*	-2	-1	0
NCCNC(=O)Cc1ccc(NC(=O)Cc2ccc(Nc3ncnc4c3ncn4[C@@H]3O[C@H](CO)[C@@H](O)[C@H]3O)cc2)cc1	i	-3	0	-4	16*	1	28*	-2
COc1ccc2cc(C(C)C(=O)N3CCC(C(N)=O)CC3)ccc2c1 (stereo not drawn)	i	0	0	3	1	1	.	.
COC(=O)c1cc(C(=O)c2ccc(Cl)cc2)n2c(=O)/c(=C\N(C)C)sc12	i	2	0	-5	-4	1	.	.
COc1cc(C=O)ccc1OCc1cn(CC(=O)c2ccc(O)cc2)nn1	i	18	0	7	-1	0	.	.
O=c1[nH]c(/C=C\c2ccc(O)c(O)c2)nc(O)c1[N+](=O)[O-]	i	5	0	-4	8.3*	4	8.2*	6
COc1ccc(CCCc2nnc(SCC(=O)Nc3nccs3)n2C)cc1C	i	0	0	4	8.4*	-2	5	3
Cc1cc2c(s1)c1cnn(Cc3cc(F)c(F)cc3F)c(=O)c1n2C	.	-3	.	-5	.	-3	.	.
O=C(NC1(O)C(=O)c2ccccc2C1=O)c1c(Cl)cccc1Cl	i	3	1	-4	14*	-3	28*	2	GFP quench DR=>68
CCOC(=O)c1cc(OC)c2cccc(CN3CCCC(C)(C(=O)NCCOC)C3)c2c1 (stereo not drawn)	i	1	1	-3	-4	1	.	.
Cc1nn(C)c(C(=O)NNC(=S)NCc2ccccc2)c1Cl	i	0	0	-2	7.3*	1	-3	0
CCNC(=O)N1CCN(c2ccc(N3CCN(Cc4ccccc4)[C@H](C)C3)c(C)c2)[C@@H](C)C1	.	3	1	0	.	-4	.	.
COc1cccc(CN2CCC(Oc3ccc(C(=O)N4CCCCC4)cc3)CC2)c1	i	1	0	-5	5	4	.	.
Cc1ccc(-c2nc3ccc(C)cn3c2Cc2ccsc2)cc1	i	13	-1	5	1	-1	.	.
COC(=O)c1cc(-c2ccc(OC)c(OC)c2)c(=O)n2c1CCC2	.	0	0	4	.	-1	.	.
O=C(c1cc(COc2cccc3cccnc23)on1)N1CCC[C@H]1CO	i	-3	1	0	54*	6	50*	-1	GFP quench DR=>67;GFP quench-2=>68
CCc1ccc(C(=O)NC(CCSC)C(=O)OC)cc1 (stereo not drawn)	i	-4	0	-1	-4	-2	.	.
CCCc1ncc(CN2CCC(C(=O)Nc3cccc(-c4cscn4)c3)CC2)cn1	i	2	0	10	36*	-4	19*	0	GFP quench DR=>68
Cc1ccc(C(=O)NC(C)c2ccc(-n3ccnc3)cc2)cc1S(=O)(=O)N1CCOCC1 (stereo not drawn)	i	1	0	-5	11*	-1	16*	0
CS(=O)(=O)Nc1ccc(C2=NN(C(=O)c3ccco3)C(c3ccccc3)C2)cc1 (stereo not drawn)	+	-2	-3	-5	0	3	.	.	Neddyl conf=i

Compound activity from PubChem BioAssay.
